The values below come from PubChem BioAssay (NCATS).

The target of test [1] is Rap guanine nucleotide exchange factor 3 (Homo sapiens) (UniProt O95398). Nature of the test: Confirmatory qHTS for agonist of cAMP-regulated guanine nucleotide exchange factor 3 (EPAC1) (AID 1645881).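 Also: EPAC1 catalysed release of BODIPY-GDP from Rap1B seen as fluorescence loss; 100% = effect of cAMP agonist control; nearly all actives have a fitted effect of over 75% in size.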 A general note: In qHTS, concentration-response curves come from the screen itself.
Rap guanine nucleotide exchange factor 3 (Homo sapiens), sequence (O95398 whole entry, looked up): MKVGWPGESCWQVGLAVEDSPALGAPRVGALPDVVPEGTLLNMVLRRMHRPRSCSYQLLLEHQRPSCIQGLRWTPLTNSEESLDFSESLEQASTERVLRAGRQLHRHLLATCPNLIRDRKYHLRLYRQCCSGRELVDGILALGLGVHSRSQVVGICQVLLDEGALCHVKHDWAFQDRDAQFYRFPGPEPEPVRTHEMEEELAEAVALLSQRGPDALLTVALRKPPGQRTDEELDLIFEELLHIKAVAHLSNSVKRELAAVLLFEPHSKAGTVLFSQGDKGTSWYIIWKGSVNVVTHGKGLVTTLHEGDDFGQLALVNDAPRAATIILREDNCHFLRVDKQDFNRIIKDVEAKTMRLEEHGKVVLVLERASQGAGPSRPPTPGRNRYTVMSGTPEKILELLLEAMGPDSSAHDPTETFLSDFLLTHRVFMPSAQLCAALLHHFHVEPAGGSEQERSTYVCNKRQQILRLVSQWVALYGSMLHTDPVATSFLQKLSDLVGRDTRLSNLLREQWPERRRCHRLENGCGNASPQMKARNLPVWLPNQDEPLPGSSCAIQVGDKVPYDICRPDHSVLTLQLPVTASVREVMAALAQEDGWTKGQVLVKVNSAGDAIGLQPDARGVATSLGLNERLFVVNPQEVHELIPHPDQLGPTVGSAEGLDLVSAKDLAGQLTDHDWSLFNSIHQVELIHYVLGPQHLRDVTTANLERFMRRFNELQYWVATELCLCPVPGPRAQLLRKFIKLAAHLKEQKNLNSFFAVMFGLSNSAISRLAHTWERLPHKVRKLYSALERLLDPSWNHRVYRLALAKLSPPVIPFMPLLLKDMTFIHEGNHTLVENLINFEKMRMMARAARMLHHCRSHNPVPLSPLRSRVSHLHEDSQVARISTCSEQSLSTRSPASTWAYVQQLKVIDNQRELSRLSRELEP
Test [2] concerns the target Rap guanine nucleotide exchange factor 4 (Homo sapiens) (UniProt Q8WZA2). Nature of the test: Confirmatory qHTS for agonist of cAMP-regulated guanine nucleotide exchange factor 4 (EPAC2) (AID 1645884).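 Also: nucleotide exchange releases bodipy-GDP from Rap1 and this lowers its fluorescence; % is scaled to controls: 0 for no effect and ±100 for the full control effect; nearly all actives have a fitted effect of over 65% in size.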
Test [3] shares this target. Nature of the test: Confirmatory qHTS for antagonist of cAMP-regulated guanine nucleotide exchange factor 4 (EPAC2) (AID 1645885). Also: nearly all actives have a fitted effect of over 25% in size. Also: potency is read from the fitted curve at half-maximal effect. As to activity change, negative = inhibition: % is scaled to controls: 0 for no effect and ±100 for the full control effect.
The target in test [4] is Rap guanine nucleotide exchange factor 3 (Homo sapiens) (UniProt O95398). Nature of the test: Counterscreen qHTS for antagonist of cAMP-regulated guanine nucleotide exchange factor 3 (EPAC1) (AID 1645888).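 Also: fluorescence loss as bound BODIPY-GDP is released from Rap1B; % of control where 0% means no effect.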 Put shortly:
(§1)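 Measured: fluorescence of BODIPY-GDP bound to Rap1B, which falls as exchange proceeds. Conditions include 50 uM competing GDP, 5 and 30 min reads, and a later cAMP challenge for antagonist detection.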
For orientation: The purpose of a counterscreen is to sort out artefacts and off-target activity.

Test [5] has the same target. Nature of the test: Counterscreen qHTS for agonist of cAMP-regulated guanine nucleotide exchange factor 3 (EPAC1) (AID 1645889). Also: nearly all actives have a fitted effect of over 40% in size. Also: potency is read from the fitted curve at half-maximal effect. As to activation: % of control where 0% means no effect. The gist of the method:
as §1

Results filed as inconclusive are left out. Values without a mark were called inactive. The source made the active and inactive calls. Calls follow the shape of the dose curve; as a rule, active = well fitted curve in the direction sought with a large enough effect; inconclusive = small, poorly fitted or top-dose-only effect, or another doubt; inactive = no such curve, though single readings can be large; an effect the other way counts as inactive or inconclusive.

Rap guanine nucleotide exchange factor 4 (Homo sapiens), sequence (Q8WZA2 whole entry, looked up): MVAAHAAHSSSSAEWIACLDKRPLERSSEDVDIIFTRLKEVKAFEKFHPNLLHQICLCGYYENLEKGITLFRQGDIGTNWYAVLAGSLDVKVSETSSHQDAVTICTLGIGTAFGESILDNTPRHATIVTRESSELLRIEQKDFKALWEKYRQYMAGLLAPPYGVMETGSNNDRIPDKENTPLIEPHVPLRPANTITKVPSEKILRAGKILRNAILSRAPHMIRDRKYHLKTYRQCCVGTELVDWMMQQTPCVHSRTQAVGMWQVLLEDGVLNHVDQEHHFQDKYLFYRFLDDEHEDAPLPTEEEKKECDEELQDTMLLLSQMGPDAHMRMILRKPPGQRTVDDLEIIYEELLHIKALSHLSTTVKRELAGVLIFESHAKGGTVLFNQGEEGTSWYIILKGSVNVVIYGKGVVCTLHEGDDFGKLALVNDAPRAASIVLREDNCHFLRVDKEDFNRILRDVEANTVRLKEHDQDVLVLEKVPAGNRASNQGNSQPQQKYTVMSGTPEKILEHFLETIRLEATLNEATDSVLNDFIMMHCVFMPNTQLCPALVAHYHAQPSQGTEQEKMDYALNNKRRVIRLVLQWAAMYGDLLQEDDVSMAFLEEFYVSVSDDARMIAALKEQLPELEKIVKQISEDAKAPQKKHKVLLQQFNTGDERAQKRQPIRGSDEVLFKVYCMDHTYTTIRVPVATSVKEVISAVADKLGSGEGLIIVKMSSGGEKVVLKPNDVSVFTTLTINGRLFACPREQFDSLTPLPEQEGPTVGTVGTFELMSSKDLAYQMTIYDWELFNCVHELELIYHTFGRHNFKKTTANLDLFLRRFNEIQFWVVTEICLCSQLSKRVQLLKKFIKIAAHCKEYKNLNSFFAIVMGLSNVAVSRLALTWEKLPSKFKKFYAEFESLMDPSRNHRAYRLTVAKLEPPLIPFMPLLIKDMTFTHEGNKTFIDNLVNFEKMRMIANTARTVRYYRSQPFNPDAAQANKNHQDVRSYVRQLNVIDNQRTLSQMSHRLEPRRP

For `CC(C)N1CCc2c(sc(NC(=O)c3ccc(S(=O)(=O)N4CCc5ccccc54)cc3)c2C(N)=O)C1`, the Potency entry in test [1], in test [2], in test [3], in test [4] and in test [5] was “inactive” in each case.
With `NS(=O)(=O)c1ccc(Nc2nc(-c3cccc([N+](=O)[O-])c3)cs2)cc1`, the Potency result in test [1] and in test [3] was “inactive” throughout. Moreover, the activation is 3.15% [at 17.1 µM, percent relative to cAMP agonist control] in test [2] and 15.6% [at 30.8 µM] in test [5]. Also, the activity change, negative = inhibition in test [4] is -4.36% [at 30.8 µM].
For `CCOc1cccc(-c2c(C(=O)N/N=C/c3cccs3)nnn2-c2nonc2N)c1`, the Potency result in test [1] and in test [3] was “inactive” throughout. Further, the activation in test [2] was 2.81% [at 17.1 µM, percent relative to cAMP agonist control]. Further, the activity change, negative = inhibition in test [4] was 15% [at 30.8 µM]. The Potency in test [5] is 10 µM (active).
`COc1cc(/C=C2/SC(=O)NC2=O)ccc1OCc1ccccc1`: the Potency entry in test [1], in test [2], in test [3], in test [4] and in test [5] was “inactive” throughout.
With `Cc1oc2c(cc(NS(=O)(=O)c3ccc(F)cc3)c3ccccc32)c1C(=O)O`, the Potency result in test [1], in test [2], in test [4] and in test [5] was “inactive” each time. In addition, the Potency in test [3] was 75.7 µM (active).
`CCC(C(=O)O)N1C(=O)/C(=C/C(C)=C/c2ccccc2)SC1=S` (stereo not given): the Potency entry in test [1], in test [2], in test [4] and in test [5] was “inactive” in each case. Further, the Potency in test [3] was 75.7 µM (active).
Take `CCO[C@@H]1OC(C(=O)N2CCN(Cc3ccc4c(c3)OCO4)CC2)=C[C@H](C2CCCCC2)[C@H]1CCCO`: the Potency result in test [1], in test [2], in test [3], in test [4] and in test [5] was “inactive” throughout.
For `CCc1cccc(C)c1Nc1c(-c2ccsc2)nc2ncccn12`, the Potency entry in test [1], in test [2], in test [4] and in test [5] was “inactive” each time. In test [3], the outcome is “inactive [at 12.7 µM]”.
As for `O=S(=O)(O)c1ccc(NN=Cc2ccccc2O)cc1`, the Potency result in test [1] and in test [3] was “inactive” each time. The activation in test [2] is -8.55% [at 17.1 µM, percent relative to cAMP agonist control]; in test [5], 20.1% [at 30.8 µM]. In addition, in test [4], the activity change, negative = inhibition is 3.2% [at 30.8 µM].
For the compound `Cn1c(/N=C/c2c(O)ccc3ccccc23)nc2ccccc21`, the Potency entry in test [1], in test [2], in test [3], in test [4] and in test [5] was “inactive” each time.
For `Cc1cc(NS(=O)(=O)c2ccc(Nc3nc(-c4ccc(O)cc4)cs3)cc2)no1`, the Potency entry in test [1], in test [2], in test [4] and in test [5] was “inactive” throughout. The Potency in test [3] is 26.9 µM (active).
As to `C[C@@H]1COC(=O)[C@H](NC(=O)OCC2c3ccccc3-c3ccccc32)C/C=C\C[C@@H](CC(=O)N[C@H](CO)Cc2ccccc2)C(=O)N1`, the Potency result in test [1] and in test [3] was “inactive” each time. For the same compound, the activation is 2.82% [at 17.1 µM, percent relative to cAMP agonist control] in test [2] and -0.359% [at 30.8 µM] in test [5]. The activity change, negative = inhibition in test [4] was -6.46% [at 30.8 µM].
For `CCCN1C(=O)c2ccccc2NC1c1ccc(Cl)c(Cl)c1` (stereo not given), the Potency entry in test [1] and in test [3] was “inactive” in each case. In addition, the activation in test [2] is 5.07% [at 17.1 µM, percent relative to cAMP agonist control]; in test [5], 12.5% [at 30.8 µM]. Further, the activity change, negative = inhibition in test [4] is -17% [at 30.8 µM].
As to `Cc1ccc(OCC(=O)Nc2ccc(N3CCCC3)cc2)cc1C`, the Potency result in test [1], in test [2], in test [3], in test [4] and in test [5] was “inactive” each time.
Take `Cc1ccc(/C=N/N2CCN(Cc3cccc4ccccc34)CC2)o1`: the Potency entry in test [1], in test [2], in test [3], in test [4] and in test [5] was “inactive” each time.
`CC(=O)Nc1ccc(NC(=S)NC(=O)/C=C/c2ccco2)cc1`: the Potency result in test [1], in test [2], in test [3], in test [4] and in test [5] was “inactive” throughout.
With `COc1cccc(C(NC(C)=O)c2ccc3cccnc3c2O)c1` (stereo not given), the Potency entry in test [1], in test [2], in test [4] and in test [5] was “inactive” in each case. In addition, the Potency in test [3] was 19 µM (active).
As to `O=C(Nc1cccnc1)c1c(O)c2cccc3c2n(c1=O)CC3`, the Potency entry in test [1] and in test [3] was “inactive” throughout. In addition, the activation is 9.2% [at 17.1 µM, percent relative to cAMP agonist control] in test [2] and 22.3% [at 30.8 µM] in test [5]. Further, the activity change, negative = inhibition in test [4] is -2.81% [at 30.8 µM].
For `CCCCC(CC)COC1(c2ccccc2)OC(=O)c2ccccc21` (stereo not given), the Potency result in test [1], in test [2], in test [3], in test [4] and in test [5] was “inactive” throughout.
For the compound `Cc1ccc(CN(C(=O)COc2cccc([N+](=O)[O-])c2)c2ccccn2)cc1`, the Potency result in test [1], in test [2], in test [4] and in test [5] was “inactive” each time. The outcome in test [3] was “inactive [at 12.7 µM]”.
As for `O=C(NCc1ccccc1)c1ccc2c(=O)[nH]c3c(C(=O)NCC4CCCO4)sc(=S)n3c2c1` (stereo not given), the Potency entry in test [1], in test [2], in test [3], in test [4] and in test [5] was “inactive” each time.
